Activity calls are given as the source filed them.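 How the source made its calls: active means mean duplicate potentiation above the buffer control mean plus 5 SD of buffer wells; inactive means the rest.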

For the test, the target named is Potassium voltage-gated channel subfamily KQT member 2 (Rattus norvegicus) (UniProt O88943). In words: rat KCNQ2 channel potentiation, selectivity assay for KCNQ1 potentiator project, KCNQ2-CHO-K1 cells (AID 493009).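 Further: assay conditions were tuned for KCNQ1 rather than KCNQ2 modulators; signal is max minus min fluorescence divided by baseline after thallium stimulus.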 The following applies: FluxOR thallium flux fluorescence, at 10 µM; stronger effect = higher value, scaled: buffer 0, activator control 100.
Sequence of Potassium voltage-gated channel subfamily KQT member 2 (Rattus norvegicus) (O88943 whole entry, looked up): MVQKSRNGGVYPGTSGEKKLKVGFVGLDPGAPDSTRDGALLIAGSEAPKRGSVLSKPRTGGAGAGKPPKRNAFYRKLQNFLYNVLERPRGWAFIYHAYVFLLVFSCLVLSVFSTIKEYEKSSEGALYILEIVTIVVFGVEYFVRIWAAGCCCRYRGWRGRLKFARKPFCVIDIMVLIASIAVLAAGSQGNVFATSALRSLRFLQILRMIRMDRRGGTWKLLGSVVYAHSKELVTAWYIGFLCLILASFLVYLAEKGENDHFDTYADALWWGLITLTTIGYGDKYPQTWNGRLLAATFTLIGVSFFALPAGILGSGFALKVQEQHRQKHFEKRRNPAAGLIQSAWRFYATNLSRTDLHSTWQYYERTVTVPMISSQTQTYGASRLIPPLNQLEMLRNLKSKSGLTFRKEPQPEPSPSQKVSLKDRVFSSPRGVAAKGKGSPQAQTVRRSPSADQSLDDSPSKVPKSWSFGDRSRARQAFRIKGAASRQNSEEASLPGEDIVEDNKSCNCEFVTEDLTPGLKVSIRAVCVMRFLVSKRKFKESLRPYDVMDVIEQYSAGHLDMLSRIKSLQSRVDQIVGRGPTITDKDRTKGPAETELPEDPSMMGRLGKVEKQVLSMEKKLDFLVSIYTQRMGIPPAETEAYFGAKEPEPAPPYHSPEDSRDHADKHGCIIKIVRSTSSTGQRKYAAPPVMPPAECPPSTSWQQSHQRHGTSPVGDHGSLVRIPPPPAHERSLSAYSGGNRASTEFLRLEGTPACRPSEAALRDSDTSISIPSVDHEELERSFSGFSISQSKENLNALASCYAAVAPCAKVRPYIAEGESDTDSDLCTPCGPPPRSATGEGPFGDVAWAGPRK
Consider `COc1cccc(-c2nc(=S)c3c(o2)CCCC3)c1`, for which the result was inactive. Same read-out and setting: the same measure for `CCOC(=O)c1c(C)[nH]sc1=S`: “inactive”; for `CC(Sc1nncs1)C(=O)NC1CCCCC1C` (stereo not given): “inactive”. The same measure, in the same setting: the same measure for `Cc1ccc(NC(=S)NC(=O)c2ccc(-c3ccccc3)cc2)c(C)c1`: “inactive”. As to `O=C(Nc1nnc(-c2ccccc2)o1)c1cc(Cl)sc1Cl`, the potentiation was 148% (active).

In the case of `CC(=O)c1cccc(OCc2cc(C(=O)N(C)C(C)c3ccccn3)no2)c1` (stereo not given), the result was inactive. On the same count and under the same terms, the same measure for `NC(=O)c1ccsc1NC(=O)COC(=O)Cc1ccsc1`: “inactive”; for `Cc1cc(-c2cccnc2)c(C#N)c(SCC#N)n1`: “inactive”; for `CC(c1ccccc1)c1nnc(N)s1` (stereo not given): “inactive”. Same read-out and setting: the same measure for `CCOc1ccc(OCCCN(C)C)cc1`: “inactive”.

Take `CCOc1cc(CN2CCOCC2)cc(C(C)=O)c1`: the result was inactive. On the same count and under the same terms, the same measure for `O=C(CSc1nnc(-c2ccco2)o1)Nc1cccc([N+](=O)[O-])c1`: “inactive”.

`CC1(C)CC(Nc2ccc(Nc3ccccc3)cc2)CC(C)(C)N1`: the outcome was inactive.

`O=C(c1ccc(-c2ccccc2)cc1)C1CCCN(C(=O)Cn2cncn2)C1` (stereo not given): the outcome was inactive. The same measure, in the same setting: the same measure for `O=C(NC(=S)Nc1ccccc1N1CCCC1)c1ccc(-c2cccc([N+](=O)[O-])c2)o1`: “inactive”. Still for that read-out and setting: the same measure for `CC1(c2ccc(OC(F)F)cc2)NC(=O)N(CC(=O)Nc2ccc3c(c2)OCO3)C1=O` (stereo not given): “inactive”. For `Cn1c(SCC(=O)NC2CC2)nnc1-c1cccs1`, the result was inactive. `C/C(=N\Nc1cccc2cccnc12)c1ccc[nH]1`: the outcome was inactive.

On to `CC1Oc2ccccc2N(CC(=O)N2CCCCCC2)C1=O` (stereo not given), for which the outcome was inactive. On the same count and under the same terms, the same measure for `CCCOc1ccc(C(=O)NNC(=S)NC(=O)c2cc(-c3ccc(Cl)cc3)nc3ccccc23)cc1`: “inactive”.

Source of the values: PubChem BioAssay.
